PP5 inh: blocks human protein phosphatase 5 activity; P53041; purified PP5c, OMFP substrate fluorescence; inhibition, % at 6.7 µM; 0.18% of 320,000 active; AID 1987;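 active = inhibition above the campaign's mean inhibition across all tested compounds plus 3 SD, cut at about 9.5% in these data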;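 note: 0% = DMSO only and 100% = 100 µM cantharidin control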
PME-1 inh: PME-1 (human) inhibition | 0.53% of 320,000 active | AID 2130 | inhibition, % at 5.9 µM | recombinant PME-1, FP-Rh probe fluorescence polarization;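 active = inhibition above the campaign mean of all compounds plus 3 SD, cut at about 26% in these data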;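 note: competitive labeling of PME-1 active site by serine hydrolase directed probe; 0% = PME-1 with DMSO and 100% = wells lacking PME-1 enzyme; inhibitors block probe labeling so polarization falls and inhibition rises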
Target sequence (Q9Y570 whole entry, looked up): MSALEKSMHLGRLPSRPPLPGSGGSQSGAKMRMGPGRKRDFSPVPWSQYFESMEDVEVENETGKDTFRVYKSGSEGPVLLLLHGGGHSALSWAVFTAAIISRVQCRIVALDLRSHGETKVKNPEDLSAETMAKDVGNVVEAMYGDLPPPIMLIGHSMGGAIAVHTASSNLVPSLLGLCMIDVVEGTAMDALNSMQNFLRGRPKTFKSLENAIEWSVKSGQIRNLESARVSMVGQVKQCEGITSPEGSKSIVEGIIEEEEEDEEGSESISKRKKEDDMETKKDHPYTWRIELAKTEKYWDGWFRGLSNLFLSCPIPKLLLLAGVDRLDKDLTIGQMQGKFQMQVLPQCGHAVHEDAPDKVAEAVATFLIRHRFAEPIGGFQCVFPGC
LYPLA1 inh: counter-screen for PME1 inhibitors: inhibitors of human LYPLA1; O75608; recombinant LYPLA1, FP-Rh probe fluorescence polarization; inhibition, % at 5.9 µM; 0.16% of 320,000 active; AID 2174;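 active = inhibition above the mean of all tested compounds plus 3 SD, set per campaign, cut at about 14% in these data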;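 note: inhibitors block serine hydrolase probe labeling of LYPLA1 so polarization falls; 0% = enzyme with DMSO and 100% = wells lacking LYPLA1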
Fam108B counter: counter-screen for RBBP9 inhibitors: inhibitors of mouse Fam108B | recombinant Fam108B, FP-Rh probe fluorescence polarization | inhibition, % at 9.51 µM | 0.33% of 300,000 active | AID 1947;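 active = inhibition above the screen mean inhibition plus 3 SD, computed separately per campaign, cut at about 18% in these data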;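 note: inhibitors lower polarization as less probe binds the enzyme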
LYPLA2 counter: LYPLA2 (human) inhibition in PME1 counter-screen; recombinant LYPLA2, FP-Rh probe fluorescence polarization; AID 2177; inhibition, % at 5.9 µM; 0.38% of 320,000 active;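 active = inhibition above the screen-wide mean plus 3 SD, limit set per campaign, cut at about 26% in these data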;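 note: 0% = LYPLA2 with DMSO and 100% = wells lacking LYPLA2 enzyme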
Target sequence (O95372 whole entry, looked up): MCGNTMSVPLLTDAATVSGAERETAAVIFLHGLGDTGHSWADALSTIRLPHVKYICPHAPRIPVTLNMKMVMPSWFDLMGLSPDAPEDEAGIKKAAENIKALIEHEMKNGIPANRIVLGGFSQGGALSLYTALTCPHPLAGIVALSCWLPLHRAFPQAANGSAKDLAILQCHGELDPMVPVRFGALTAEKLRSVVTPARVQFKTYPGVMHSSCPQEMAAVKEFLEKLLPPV
PP1 counter: counter-screen for PP5 inhibitors: inhibitors of human PP1-alpha; P62136; purified PP1alpha, OMFP fluorescence; inhibition, % at 6.7 µM; 0.9% of 320,000 active; AID 2235;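 active = inhibition above the mean inhibition of all tested compounds plus 3 SD, computed separately for each screening campaign, cut at about 15% in these data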
Fam108b confirm: confirmation of mouse Fam108b serine hydrolase inhibitors; 44% of 930 active; recombinant Fam108b, FP-Rh probe fluorescence polarization; inhibition, % at 9.51 µM; shares compounds with Fam108B counter; AID 1978;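 active = inhibition above a limit from the primary screen, the mean over all compounds plus 3 SD, cut at about 19% in these data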;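 note: 0% = median of active Fam108b wells and 100% = catalytically dead S170A mutant; inhibitors free the probe so polarization falls as inhibition rises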
Fam108b inh: inhibits mouse Fam108b in gel-based ABPP. shares compounds with Fam108B counter. recombinant Fam108b, fluorophosphonate probe. inhibition, % at 20 µM. 44% of 260 active; in the data active = inhibition above about 40%
PP1 confirm: human PP1 phosphatase inhibition, confirmation | 52% of 1,900 active | inhibition, % at 6.7 µM | shares compounds with PP1 counter | AID 2358 | purified PP1alpha, OMFP substrate fluorescence;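 active = mean PP1 inhibition above a set limit taken from the earlier primary screen, cut at about 15% in these data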
PP5 counter: counter-screen for PP1 inhibitors: human PP5 phosphatase inhibition; shares compounds with PP1 counter; purified PP5c, OMFP fluorescence; inhibition, % at 6.7 µM; 4% of 1,900 active;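 active = mean PP5 inhibition over triplicate wells above about 9.5% taken from the earlier PP1 screen, limit read from the data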
An asterisk follows results filed as active; · = no result shown. Compounds with a hit are over-represented: about 1.8% of the library has one in this group of screens.

SMILES	PP5 inh	PME-1 inh	LYPLA1 inh	Fam108B counter	LYPLA2 counter	PP1 counter	Fam108b confirm	PP1 confirm	PP5 counter	others
CC1=NOC(=O)/C1=C/c1ccc(-c2ccc(Cl)cc2)o1	2	-1	4	19*	11	18*	16	49*	-2
C/C(CC(=O)c1ccccc1)=N\NC(=O)CC#N	1	-4	3	-3	6	-2	·	·	·
N=C1/C(=C/c2ccc(-c3cccc(C(=O)O)c3)o2)C(=O)N=C2SC=C(c3ccccc3)N12	2	-12	-18	37*	-21	72*	18*	44*	-3
CC(=O)c1cccc(NC(=O)C(C)OC(=O)CCN=C2NS(=O)(=O)c3ccccc32)c1 (stereo unspecified)	1	-7	-3	-4	-6	-2	·	·	·
CSc1nc(NCCOCCO)c2sc3nc(-c4ccco4)c4c(c3c2n1)CCC4	1	-5	-12	29*	-11	45*	5	25*	0
CCCCN1Cc2c(nc3cc(-c4ccco4)[nH]n3c2=O)C1=O	0	-13	1	11	9	3	·	·	·
CCOc1ccc(C(=O)/C=C/Nc2ccc(S(=O)(=O)Nc3onc(C)c3C)cc2)cc1	4	1	4	2	8	1	·	·	·
CCOC(=O)c1ccc2c(c1)C1C=CCC1C(C(=O)O)N2 (stereo unspecified)	1	-24	-8	56*	4	30*	33*	12	-2	Fam108b inh=0
Cc1c(Cl)cccc1NS(=O)(=O)c1ccc2c(c1)C1C=CCC1C(c1ccc(C(=O)O)cc1)N2 (stereo unspecified)	1	-29	-8	34*	-7	25*	33*	18*	1	Fam108b inh=0
O=C(NCc1ccccn1)c1ccc(OC2CCN(Cc3ccccc3)CC2)cc1	0	0	1	6	3	-3	·	·	·
C=Cc1c(C)c2cc3[nH]c(cc4nc(cc5nc(cc1[nH]2)C(C)=C5CCC(=O)O)C(CCC(=O)O)=C4C)c(C)c3C=C	5	-4	14	46*	17	61*	44*	41*	4	Fam108b inh=0
O=C1/C(=C/C=C/c2ccco2)SC(=S)N1NS(=O)(=O)c1ccccc1	-2	-36	-10	53*	-11	21*	14	13	-5
CCC(=O)NC(c1cccs1)c1cc(Cl)c2ccccc2c1O (stereo unspecified)	1	7	-3	·	4	1	·	·	·
N#Cc1c(N2CCCC(O)C2)nc(N)c2c(N)nc3c(c12)CC(=O)N3C12CC3CC(CC(C3)C1)C2 (stereo unspecified)	14*	11	-3	19*	0	19*	17	9	57*
O=C(Nc1nc(-c2ccco2)c(-c2ccco2)s1)c1cnccn1	0	-3	-3	25*	-4	23*	5	12	-2
O=C(COC(=O)c1ccccn1)Nc1nc(-c2cccc([N+](=O)[O-])c2)cs1	0	6	-2	-1	7	1	·	·	·
CCC(c1nnc(SCC(=O)NC2CCCCC2)n1Cc1ccccc1)N(C)C (stereo unspecified)	1	-3	2	-2	2	-3	·	·	·
CCOC(=O)C1CCN(C(=O)Nc2ccc3nc(-c4ccco4)c(-c4ccco4)nc3c2)CC1	5	11	-12	34*	9	31*	40*	10	6	Fam108b inh=0
Cc1cccc(C(=O)O/N=C(\N)CS(=O)(=O)c2ccccc2)c1	1	0	1	-4	7	1	·	·	·
Cc1ccc(NS(=O)(=O)c2cc([N+](=O)[O-])ccc2NNC(=S)Nc2cccc(Cl)c2)c(C)c1	8	25	-14	30*	7	26*	18	29*	8
COc1ccc(COC(=O)c2sc3nc4n(c(=O)c3c2C)CCC4)cc1	5	-14	-4	-3	3	1	·	·	·
COc1ccc(-c2cc(=O)oc3cc(OCC(=O)N4C[C@H]5C[C@@H](C4)c4cccc(=O)n4C5)ccc23)cc1	0	16	-1	1	1	13	·	·	·
O=C(COc1ncnc2cc(Cl)ccc12)c1ccccc1	1	-3	0	-2	2	-2	·	·	·
Cc1cc(C)nc(SCc2ccc(C(=O)N/N=C/c3cccc(O)c3O)cc2)n1	2	26*	-11	50*	17	25*	82*	28*	0
COc1cc(CNCCc2ccccc2)ccc1OCc1ccc(Cl)nc1	-1	2	4	1	21	0	·	·	·
SMILES	PP5 inh	PME-1 inh	LYPLA1 inh	Fam108B counter	LYPLA2 counter	PP1 counter	Fam108b confirm	PP1 confirm	PP5 counter	others
N[C@@H](Cc1ccccc1)c1nnc(SC/C=C/c2ccccc2)o1	3	-3	-1	-3	1	-3	·	·	·
O=C(O)COc1ccccc1/C=N/Nc1ccc(S(=O)(=O)Nc2ccc(Cl)cc2)cc1[N+](=O)[O-]	4	50*	3	18*	3	19*	24*	14	-3
O=C(O)c1ccc(N/N=C/c2ccc(-c3cc(Cl)ccc3Cl)o2)cc1	-1	13	3	22*	7	18*	4	19*	-3
Cc1ccc(S(=O)(=O)N2CCC(C(=O)OCC(=O)NC3(C#N)CCCCC3)CC2)cc1C	0	13	0	1	-3	2	·	·	·
Cc1ccc(C(=O)C2=C(O)C(=O)N(Cc3ccccc3)C2c2cccnc2)o1 (stereo unspecified)	1	0	0	2	1	3	·	·	·
OCCNCCSc1nc(C2CCCCC2)n(-c2ccccc2Cl)n1	0	-4	-2	0	4	-6	·	·	·
COc1ccc(NS(=O)(=O)c2ccc3c(c2)[C@H]2C=CC[C@H]2[C@@H](c2ccc(C(=O)O)cc2)N3)cc1	3	-37	-8	35*	-11	19*	33*	6	-2	Fam108b inh=0
COC1OC(COC(=O)c2ccccc2)C(OC(=O)c2ccccc2)C1OC(=O)c1ccccc1 (stereo unspecified)	1	-5	-4	-2	-1	2	·	·	·
CC1=C/C(=C\c2ccc(Br)o2)C(=O)O1	2	-4	-1	3	3	0	·	·	·
N#CC1(NC(=O)COC(=O)/C=C/c2ccc3ccccc3n2)CCCCC1	0	-4	1	-3	1	1	·	·	·
O=C(Nc1ccc(F)cc1)Nc1ccc(N2CCCC2)c(S(=O)(=O)Nc2ccccc2Cl)c1	2	26	-25	25*	-2	24*	37*	10	5	Fam108b inh=95*
